# From PubChem BioAssay
# A number with no mark means an inactive call. For some assays here: Measured potencies and affinities stand elsewhere. Activity calls are given as the source filed them. Unless noted, how the calls were made is not given here.
# Assays:
# [1] = antimalarial activity against Dd2 strain (AID 2302;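 active means growth inhibition above 50% at the single 2 µM test dose, taken to imply half-maximal potency below 2 µM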;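 further: 0% = DMSO untreated growth and 100% = chloroquine plus artemisinin killed control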); conditions: P. falciparum Dd2 in RBCs, LDH growth readout, 72 h; at 2 µM; stronger effect = higher value
# [2] = human hepatoma cell viability loss – ATP luminescence, cytotoxicity control for P. falciparum antimalarial project, primary screen (AID 2303;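 active means inhibition above 50%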;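 further: 0% = DMSO wells and 100% = digitonin-killed cells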); conditions: HepG2 viability, 24-48 h, at 10 µM, stronger effect = higher value
# [3] = target: L-lactate dehydrogenase (Plasmodium falciparum (isolate CDC / Honduras)) (UniProt Q27743); test: PfLDH activity inhibition – cell lysate, 3D7 strain, counter-screen for P. falciparum growth inhibition project (AID 2304);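 further: 0% = vehicle and 100% = reference inhibitor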; conditions: P. falciparum 3D7 crude extract, LDH APAD/NBT absorbance; at 2 µM; stronger effect = higher value
# [4] = inhibition of 3D7 malaria parasite growth – strain 3D7 (AID 2306);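 further: 0% = DMSO wells and 100% = chloroquine plus artemisinin control wells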; conditions: P. falciparum 3D7 erythrocytic growth, LDH absorbance, 72 h; at 2 µM; stronger effect = higher value
# [5] = target: Calcium-dependent protein kinase 1 (Plasmodium falciparum (isolate 3D7)) (UniProt P62344); test: PfCDPK1 kinase inhibitors, biochemical, TCAMS library (AID 1159585; cut-off not given, nearly all actives have IC50 up to about 0.98 µM;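 further: inhibitors leave more ATP so luminescence rises with inhibition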); conditions: recombinant PfCDPK1, Kinase-Glo ATP depletion luminescence
# [6] = target: Plasmodium falciparum protein kinase 6 (PK6, PF3D7_1337100) (UniProt Q8IDW1); test: PfPK6 kinase inhibitors, biochemical, TCAMS library (AID 1159586); conditions: recombinant PfPK6, Kinase-Glo ATP depletion luminescence
# [7] = target: Protein kinase 7 (PK7), Plasmodium falciparum 3D7 (PF3D7_0213400) (UniProt Q7YTF7); test: inhibition of Plasmodium PK7 catalytic activity – biochemical, TCAMS antimalarial set, Kinase-Glo luminescence (AID 1159587); conditions: recombinant PfPK7, Kinase-Glo ATP depletion luminescence
# [8] = target: Calcium-dependent protein kinase 4 (Plasmodium falciparum (isolate 3D7)) (UniProt Q8IBS5); test: PfCDPK4 kinase inhibitors, biochemical, TCAMS library (AID 1159588; cut-off not given, nearly all actives have IC50 up to about 0.91 µM); conditions: recombinant PfCDPK4, Kinase-Glo ATP depletion luminescence
# Calcium-dependent protein kinase 4 (Plasmodium falciparum (isolate 3D7)), sequence (Q8IBS5 whole entry, looked up): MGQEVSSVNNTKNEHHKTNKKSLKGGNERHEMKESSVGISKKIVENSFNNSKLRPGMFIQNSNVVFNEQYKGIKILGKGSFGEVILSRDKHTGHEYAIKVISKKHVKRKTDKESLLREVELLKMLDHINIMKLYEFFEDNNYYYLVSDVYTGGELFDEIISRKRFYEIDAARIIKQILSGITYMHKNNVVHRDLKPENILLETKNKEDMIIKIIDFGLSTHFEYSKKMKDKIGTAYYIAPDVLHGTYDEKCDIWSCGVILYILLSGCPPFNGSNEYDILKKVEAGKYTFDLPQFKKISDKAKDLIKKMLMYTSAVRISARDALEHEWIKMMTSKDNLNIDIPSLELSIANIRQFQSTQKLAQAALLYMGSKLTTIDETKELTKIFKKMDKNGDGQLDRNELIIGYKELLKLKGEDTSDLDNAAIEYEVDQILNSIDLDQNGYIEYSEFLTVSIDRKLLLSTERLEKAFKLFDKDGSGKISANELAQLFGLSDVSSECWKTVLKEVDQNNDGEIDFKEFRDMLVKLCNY
# Calcium-dependent protein kinase 1 (Plasmodium falciparum (isolate 3D7)), sequence (P62344 whole entry, looked up): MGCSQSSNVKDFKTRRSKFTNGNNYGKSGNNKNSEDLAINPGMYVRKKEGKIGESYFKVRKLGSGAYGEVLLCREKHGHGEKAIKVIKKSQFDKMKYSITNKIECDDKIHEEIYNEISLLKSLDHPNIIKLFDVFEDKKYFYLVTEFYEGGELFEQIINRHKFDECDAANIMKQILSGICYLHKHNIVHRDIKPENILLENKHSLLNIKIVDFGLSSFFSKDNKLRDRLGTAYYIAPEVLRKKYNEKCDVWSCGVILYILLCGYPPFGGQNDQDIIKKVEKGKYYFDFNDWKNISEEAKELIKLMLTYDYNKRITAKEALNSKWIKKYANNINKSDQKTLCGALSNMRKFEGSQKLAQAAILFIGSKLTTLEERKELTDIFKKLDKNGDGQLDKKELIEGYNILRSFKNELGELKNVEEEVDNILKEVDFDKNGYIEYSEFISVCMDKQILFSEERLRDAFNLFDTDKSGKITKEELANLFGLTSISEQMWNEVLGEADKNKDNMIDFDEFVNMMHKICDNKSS
# L-lactate dehydrogenase (Plasmodium falciparum (isolate CDC / Honduras)), sequence (Q27743 whole entry, looked up): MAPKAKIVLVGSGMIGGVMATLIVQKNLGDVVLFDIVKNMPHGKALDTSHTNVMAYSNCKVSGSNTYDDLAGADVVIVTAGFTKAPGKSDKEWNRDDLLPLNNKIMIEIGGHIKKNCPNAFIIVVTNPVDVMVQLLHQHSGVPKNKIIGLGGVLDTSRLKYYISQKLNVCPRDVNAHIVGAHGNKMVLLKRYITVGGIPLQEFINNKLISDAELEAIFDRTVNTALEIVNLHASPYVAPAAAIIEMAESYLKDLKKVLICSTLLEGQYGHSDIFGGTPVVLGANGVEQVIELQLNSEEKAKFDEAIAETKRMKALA
# Plasmodium falciparum protein kinase 6 (PK6, PF3D7_1337100), sequence (Q8IDW1 1-305): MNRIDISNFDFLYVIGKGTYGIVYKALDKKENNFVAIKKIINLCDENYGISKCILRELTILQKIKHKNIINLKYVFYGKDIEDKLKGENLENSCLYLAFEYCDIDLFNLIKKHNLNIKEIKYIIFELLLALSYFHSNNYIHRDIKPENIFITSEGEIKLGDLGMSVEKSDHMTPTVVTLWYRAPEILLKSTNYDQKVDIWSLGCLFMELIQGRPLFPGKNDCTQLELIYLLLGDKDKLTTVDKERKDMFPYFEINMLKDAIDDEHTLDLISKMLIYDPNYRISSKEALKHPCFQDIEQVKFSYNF
# Protein kinase 7 (PK7), Plasmodium falciparum 3D7 (PF3D7_0213400), sequence (Q7YTF7 1-343): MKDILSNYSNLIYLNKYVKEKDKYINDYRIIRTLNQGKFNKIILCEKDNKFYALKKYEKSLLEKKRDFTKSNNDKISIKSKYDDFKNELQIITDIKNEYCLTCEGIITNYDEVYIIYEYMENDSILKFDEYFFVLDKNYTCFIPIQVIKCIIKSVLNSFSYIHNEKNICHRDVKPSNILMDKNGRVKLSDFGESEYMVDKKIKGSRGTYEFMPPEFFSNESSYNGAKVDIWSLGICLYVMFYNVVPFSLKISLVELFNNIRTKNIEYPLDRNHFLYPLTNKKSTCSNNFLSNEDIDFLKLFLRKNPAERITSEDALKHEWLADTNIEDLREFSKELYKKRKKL
Structure (SMILES),growth inhibition [1],inhibition [2],inhibition [3] [%],growth inhibition [4],outcome [5],outcome [6],outcome [7],outcome [8]
N#CCSc1nnc(-c2ccccc2)c2ccccc12,73% (active),5%,-1,84% (active),inactive,inactive,inactive,inactive
COc1ccc(-c2c(-c3ccc(OCc4ccccc4)cc3O)n[nH]c2C(F)(F)F)cc1,57% (active),49%,2,93% (active),inactive,inactive,inactive,inactive
N#Cc1c(-c2ccccc2)cn2c1[nH]c(=O)c1ccccc12,95% (active),-1%,1,92% (active),inactive,inactive,inactive,inactive
COc1ccc2ccccc2c1C=NNc1cc(C)nc2c(C)cccc12,94% (active),-3%,-4,102% (active),inactive,inactive,inactive,inactive
O=C(CSc1nc2ccccc2c(=O)n1C1CC1)Nc1cc(C(F)(F)F)ccc1Cl,96% (active),5%,2,97% (active),inactive,inactive,inactive,inactive
O=C(Nc1ccc(C(F)(F)F)cc1)c1cc(Br)cnc1NCCCn1ccnc1,98% (active),32%,2,99% (active),inactive,inactive,inactive,inactive
COc1ccc(CC2(c3ccc(F)cc3)N=C(N)N(CCCc3ccc(F)c(F)c3)C2=O)cc1 (stereo unspecified),98% (active),42%,5,98% (active),inactive,inactive,inactive,inactive
O=C(/C=C/c1ccc(Cl)c(Cl)c1)N1CCC(CN2CCC(Cc3nc4ccccc4[nH]3)CC2)CC1,95% (active),34%,-2,101% (active),inactive,inactive,inactive,inactive
CCNc1cc(C(=O)N[C@@H](Cc2ccccc2)[C@H](O)CNCc2cccc(-n3ccnc3)c2)cc(N2CCCC2=O)c1,96% (active),1%,1,99% (active),inactive,inactive,inactive,inactive
OC(CN1CCN(Cc2ccccc2)CC1)Cn1c(-c2ccccc2)c(-c2ccccc2)c2ccccc21 (stereo unspecified),97% (active),-3%,-3,98% (active),inactive,inactive,inactive,inactive
Cc1ccccc1Nc1nc(NCCCO)c2ccccc2n1,50% (active),-1%,-5,83% (active),inactive,inactive,inactive,inactive
COc1ccc(CNCc2ccc(-c3ccc(-c4nc5ccccc5[nH]4)cc3)cc2)cc1,89% (active),63% (active),-4,103% (active),inactive,inactive,inactive,inactive
COc1ccc(Nc2nc(C)cc(NCc3ccc(-c4c(C)noc4C)cc3)n2)cc1,50% (active),48%,-5,99% (active),inactive,inactive,inactive,inactive
Cc1cc(N2CCN(C(=O)OC(C)(C)C)CC2)ccc1N,38%,11%,-2,92% (active),inactive,inactive,inactive,inactive
O=C(N[C@H]1CCN(Cc2ccc(OCCCN3CCCCC3)cc2)C1)c1cc(Cl)cc(Cl)c1,35%,13%,-1,99% (active),inactive,inactive,inactive,inactive
COc1cc2c(cc1O)[C@@H]1[C@H](O)[C@@H](O)C=C3CCN(C2)[C@H]31,31%,18%,3,90% (active),inactive,inactive,inactive,inactive
Cc1cc(-c2ccc3occ(CCN)c3c2)cnc1N,56% (active),-5%,-2,92% (active),inactive,inactive,inactive,inactive
CCNc1cc(C)nc(Nc2ccc(NC(=O)c3c(F)cccc3Cl)cc2)n1,89% (active),49%,-4,102% (active),inactive,inactive,inactive,inactive
O=C(Cn1cnc2c(nnn2Cc2ccccc2F)c1=O)Nc1ccc2c(c1)OCCO2,1%,-6%,-2,86% (active),inactive,inactive,inactive,inactive
CC(C)[C@@H](NC(=O)NC1CCC(CCN2[C@@H]3CC[C@H]2CC(OC(=O)C(CO)c2ccccc2)C3)CC1)C(O)(c1ccccc1)c1ccccc1 (stereo partly specified),56% (active),19%,2,96% (active),inactive,inactive,inactive,inactive
CCNc1cc(C(=O)N[C@@H](Cc2ccccc2)[C@H](O)CNCCc2cccc3ccccc23)cc(N2CCCC2=O)c1,39%,12%,3,86% (active),inactive,inactive,inactive,inactive
CN1CCN(CC(=O)Nc2cccc(-c3ccc(-c4nc5ccc(C(F)(F)F)cc5[nH]4)s3)c2)CC1,95% (active),36%,1,102% (active),inactive,inactive,inactive,inactive
